Experimental data published in PubChem BioAssay (NCI).
Several values for one entry are separate records, joined by “and”; a condition that tells them apart may be missing. Equal values may be shown once. Compounds without any hit were thinned out: in the full panel of roughly 83,000, 20% have a hit.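 96-well plates, one dose, 48 hours. Percent growth reported; active if below 10.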 Activity calls are given as the source filed them.

Experiments:
Assay in all cases: NCI-60 one-dose screen, 48 h (100 = growth as untreated, 0 = no growth, -100 = all killed)
Settings in all cases: 10 µM unless noted
SK-MEL-2 melanoma = tested on: SK-MEL-2 melanoma
EKVX NSCLC = tested on: EKVX NSCLC
SN12C renal = tested on: SN12C renal
UO-31 renal = tested on: UO-31 renal
TK-10 renal = tested on: TK-10 renal
ACHN renal = tested on: ACHN renal
CAKI-1 renal = tested on: CAKI-1 renal
A498 renal = tested on: A498 renal
CCRF-CEM leukemia = tested on: CCRF-CEM leukemia
MOLT-4 leukemia = tested on: MOLT-4 leukemia
SR leukemia = tested on: SR leukemia
RPMI-8226 leukemia = tested on: RPMI-8226 leukemia
OVCAR-8 ovarian = tested on: OVCAR-8 ovarian
OVCAR-5 ovarian = tested on: OVCAR-5 ovarian
OVCAR-4 ovarian = tested on: OVCAR-4 ovarian
SK-OV-3 ovarian = tested on: SK-OV-3 ovarian
IGROV1 ovarian = tested on: IGROV1 ovarian
OVCAR-3 ovarian = tested on: OVCAR-3 ovarian
HS 578T breast = tested on: HS 578T breast
NCI/ADR-RES ovarian = tested on: NCI/ADR-RES ovarian

Measured: growth

Cc1nnc(NS(=O)(=O)c2ccc(N=Nc3ccc(N)nc3N)cc2)s1
inactive: SK-MEL-2 melanoma 104% and 116% | EKVX NSCLC 104% and 105% | SN12C renal 92.3% and 105% | UO-31 renal 76.1% and 80.1% | TK-10 renal 112% and 111% | ACHN renal 103% and 110% | CAKI-1 renal 98% and 96% | A498 renal 99.7% and 123% | CCRF-CEM leukemia 100% and 105% | MOLT-4 leukemia 102% and 96.3% | SR leukemia 94.2% and 94.5% | RPMI-8226 leukemia 105% | OVCAR-8 ovarian 107% and 116% | OVCAR-5 ovarian 98.7% and 99.3% | OVCAR-4 ovarian 110% and 105% | SK-OV-3 ovarian 111% | IGROV1 ovarian 123% and 108% | OVCAR-3 ovarian 124% and 105% | HS 578T breast 121% and 105% | NCI/ADR-RES ovarian 102% and 106%

CN1CCN(CCCN2c3ccccc3Sc3ccc(Cl)cc32)CC1
inactive: SK-MEL-2 melanoma 106% | EKVX NSCLC 75% and 77.4% | SN12C renal 64% and 76.7% | UO-31 renal 54.5% | TK-10 renal 74.9% and 85.8% | ACHN renal 62.9% and 85.2% | CAKI-1 renal 55.2% and 60.7% | A498 renal 82.2% and 79.4% | CCRF-CEM leukemia 80.1% and 75.9% | MOLT-4 leukemia 70.3% and 73.9% | SR leukemia 74.7% | RPMI-8226 leukemia 76.3% and 92.3% | OVCAR-8 ovarian 84.8% and 85.4% | OVCAR-5 ovarian 94.4% | OVCAR-4 ovarian 68.4% and 81.1% | SK-OV-3 ovarian 99% | IGROV1 ovarian 54.5% | OVCAR-3 ovarian 93.9% and 81.3% | HS 578T breast 66.8% and 60.3% | NCI/ADR-RES ovarian 69% and 83.2%

Clc1ccc(/C=N\N2CCCCCC2)cc1
inactive: SK-MEL-2 melanoma 122% and 106% | EKVX NSCLC 88.7% and 90.9% | SN12C renal 90.9% and 106% | UO-31 renal 88.4% | TK-10 renal 105% and 103% | ACHN renal 99.5% and 102% | CAKI-1 renal 124% and 94.9% | A498 renal 79.6% | CCRF-CEM leukemia 101% | MOLT-4 leukemia 109% and 99.4% | SR leukemia 93.8% and 79.5% | RPMI-8226 leukemia 107% | OVCAR-8 ovarian 116% and 98.7% | OVCAR-5 ovarian 87.8% and 95% | OVCAR-4 ovarian 91.9% | SK-OV-3 ovarian 110% and 109% | IGROV1 ovarian 103% | OVCAR-3 ovarian 101% and 116% | HS 578T breast 109% and 139% | NCI/ADR-RES ovarian 104%

Cc1ccc(-c2nc3nc(-c4ccc(Br)cc4)nc(N4CCCNCC4)c3o2)cc1
inactive: SK-MEL-2 melanoma 108% | EKVX NSCLC 114% | UO-31 renal 63.4% | TK-10 renal 19.9% | A498 renal 80.5% | SK-OV-3 ovarian 110%
active: SN12C renal -77.4% | ACHN renal -95.4% | CAKI-1 renal -50.5% | CCRF-CEM leukemia -64.4% | MOLT-4 leukemia -56.8% | SR leukemia -32.2% | RPMI-8226 leukemia -36.9% | OVCAR-8 ovarian -45.6% | OVCAR-5 ovarian -44.4% | OVCAR-4 ovarian -94.2% | IGROV1 ovarian -75.6% | OVCAR-3 ovarian -95.1% | HS 578T breast -30.3% | NCI/ADR-RES ovarian -64.8%

Clc1ccc(Nc2nc(Nc3ccc(Cl)cc3)nc(Nc3ccc(-c4cc(-c5cccc(Cl)c5)on4)cc3)n2)cc1
inactive: SK-MEL-2 melanoma 72.9% | EKVX NSCLC 82.9% | SN12C renal 94.4% | UO-31 renal 90.1% | TK-10 renal 155% | ACHN renal 86.4% | CAKI-1 renal 85.4% | A498 renal 99.9% | CCRF-CEM leukemia 61% | RPMI-8226 leukemia 87% | OVCAR-8 ovarian 85.5% | OVCAR-5 ovarian 71.4% | OVCAR-4 ovarian 101% | SK-OV-3 ovarian 103% | IGROV1 ovarian 104% | OVCAR-3 ovarian 90.1% | HS 578T breast 105% | NCI/ADR-RES ovarian 84.1%
active: MOLT-4 leukemia 7.82% | SR leukemia -9.82%

O=Nc1c(O)ccc2ccccc12
1.11% (active) and 81% (inactive): OVCAR-3 ovarian
-3.35% (active) and 93% (inactive): OVCAR-8 ovarian
inactive: SK-MEL-2 melanoma 36.5% and 107% | EKVX NSCLC 91.4% | UO-31 renal 55.3% and 52.1% | TK-10 renal 115% | ACHN renal 57.7% and 83.3% | CAKI-1 renal 71.2% and 96.3% | A498 renal 84.6% and 99.1% | CCRF-CEM leukemia 20.6% and 58.4% | MOLT-4 leukemia 71.3% and 72.6% | SR leukemia 23.6% and 87.6% | RPMI-8226 leukemia 37.8% and 79.9% | OVCAR-5 ovarian 70.1% and 112% | OVCAR-4 ovarian 19% and 89% | SK-OV-3 ovarian 93.6% and 101% | IGROV1 ovarian 51.5% and 42% | HS 578T breast 54% and 112%
6.43% (active) and 97.7% (inactive): NCI/ADR-RES ovarian
4.86% (active) and 93.6% (inactive): SN12C renal

O=C1OCC2=C1C(c1cccc(C(F)(F)F)c1)c1cc3c(cc1N2CCO)OCCO3 (stereo not given)
active: CCRF-CEM leukemia 9.36% | OVCAR-3 ovarian -4.23%
inactive: SK-MEL-2 melanoma 26.1% | EKVX NSCLC 49.1% | SN12C renal 46% | UO-31 renal 47.4% | TK-10 renal 54.4% | ACHN renal 33.7% | CAKI-1 renal 30.5% | A498 renal 16% | MOLT-4 leukemia 16.8% | SR leukemia 13.3% | RPMI-8226 leukemia 22.2% | OVCAR-8 ovarian 11.4% | OVCAR-5 ovarian 45.9% | OVCAR-4 ovarian 66.3% | SK-OV-3 ovarian 16.1% | IGROV1 ovarian 38% | HS 578T breast 27.8% | NCI/ADR-RES ovarian 22.2%

COc1cc(OC)cc(-c2ccc(-c3ccc(C(=N)N)cn3)s2)c1
inactive: SK-MEL-2 melanoma 104% | EKVX NSCLC 95.6% | SN12C renal 79.2% | UO-31 renal 94.2% | TK-10 renal 113% | ACHN renal 75% | CAKI-1 renal 69.8% | A498 renal 102% | MOLT-4 leukemia 49.3% | OVCAR-8 ovarian 17.8% | OVCAR-5 ovarian 89.8% | OVCAR-4 ovarian 28.4% | SK-OV-3 ovarian 82.2% | IGROV1 ovarian 78.4% | HS 578T breast 84.9% | NCI/ADR-RES ovarian 95.4%
active: CCRF-CEM leukemia 8.54% | SR leukemia 6.61% | RPMI-8226 leukemia -1.98% | OVCAR-3 ovarian 5.54%

CCCCCCNC(=O)Oc1ccc(/C(=C(/CC)Cc2ccccc2)c2ccc(OCCCN(C)C)cc2)cc1
active: SR leukemia -9.68%
inactive: SK-MEL-2 melanoma 106% | EKVX NSCLC 89.2% | SN12C renal 87.1% | UO-31 renal 59% | TK-10 renal 82.2% | ACHN renal 100% | CAKI-1 renal 89.6% | A498 renal 89.9% | CCRF-CEM leukemia 69.4% | MOLT-4 leukemia 67.1% | RPMI-8226 leukemia 75.2% | OVCAR-8 ovarian 83.9% | OVCAR-5 ovarian 90.5% | OVCAR-4 ovarian 81.7% | SK-OV-3 ovarian 88.2% | IGROV1 ovarian 68.1% | OVCAR-3 ovarian 95.3% | HS 578T breast 86.3% | NCI/ADR-RES ovarian 72.2%

CN1CCN(CCNC(=O)c2cccc(CN3c4cccc5c4C(=Cc4cccnc43)N(C)C5=O)c2)CC1
active: CAKI-1 renal 8.78% | RPMI-8226 leukemia 2.26% | HS 578T breast -6.06%
inactive: SK-MEL-2 melanoma 62% | EKVX NSCLC 40.8% | SN12C renal 42.8% | UO-31 renal 14.3% | TK-10 renal 25.4% | ACHN renal 23.5% | A498 renal 30.9% | CCRF-CEM leukemia 47% | MOLT-4 leukemia 47.4% | SR leukemia 33.5% | OVCAR-8 ovarian 40.8% | OVCAR-5 ovarian 42% | OVCAR-4 ovarian 37.4% | SK-OV-3 ovarian 18.2% | IGROV1 ovarian 18.6% | OVCAR-3 ovarian 34.3% | NCI/ADR-RES ovarian 80.9%

Cc1ccc2[nH]c(=S)[nH]c(=O)c2c1
inactive: SK-MEL-2 melanoma 111% | EKVX NSCLC 104% | SN12C renal 99.9% | UO-31 renal 92.4% | TK-10 renal 85.4% | ACHN renal 101% | CAKI-1 renal 89.7% | A498 renal 94.8% | CCRF-CEM leukemia 98.8% | MOLT-4 leukemia 93.3% | SR leukemia 90.7% | RPMI-8226 leukemia 109% | OVCAR-8 ovarian 104% | OVCAR-5 ovarian 107% | OVCAR-4 ovarian 102% | SK-OV-3 ovarian 105% | IGROV1 ovarian 103% | OVCAR-3 ovarian 105% | HS 578T breast 104% | NCI/ADR-RES ovarian 104%

O=C(Oc1ccc(CO[N+](=O)[O-])cc1)c1ccccc1
active: SK-MEL-2 melanoma -72.3% | EKVX NSCLC -99.9% | SN12C renal -87.6% | UO-31 renal -90.4% | TK-10 renal -96.9% | ACHN renal -84.7% | CAKI-1 renal -97% | A498 renal -71.5% | CCRF-CEM leukemia -47.4% | MOLT-4 leukemia -50.1% | SR leukemia -45.7% | RPMI-8226 leukemia -53.1% | OVCAR-8 ovarian -83.7% | OVCAR-5 ovarian -81.2% | OVCAR-4 ovarian -77.1% | SK-OV-3 ovarian -90.4% | IGROV1 ovarian -80.2% | OVCAR-3 ovarian -97% | HS 578T breast -25.1% | NCI/ADR-RES ovarian -82%

O=[N+]([O-])c1ccc(S(=O)Cc2ccccc2)c([N+](=O)[O-])c1 (stereo not given)
59.7% (inactive) and 1.6% (active): OVCAR-4 ovarian
35.8% (inactive) and -14.6% (active): CAKI-1 renal
inactive: SK-MEL-2 melanoma 82.9% and 87.7% | EKVX NSCLC 90.4% | SN12C renal 62.5% and 87.4% | A498 renal 98% and 85.1% | RPMI-8226 leukemia 72.8% and 27.5% | OVCAR-8 ovarian 45.8% and 94.9% | OVCAR-5 ovarian 82.4% and 93.3% | SK-OV-3 ovarian 104% and 109% | IGROV1 ovarian 89.9% and 106% | HS 578T breast 118% and 95.2% | NCI/ADR-RES ovarian 90.9% and 90.6%
active: UO-31 renal -24.9% and -40.3% | ACHN renal -58.6% and -91.6% | CCRF-CEM leukemia -15% and 0.711% | SR leukemia 1.64% and -8.84%
32.5% (inactive) and -27.2% (active): TK-10 renal
81.6% (inactive) and 1.31% (active): MOLT-4 leukemia
13.9% (inactive) and -74.6% (active): OVCAR-3 ovarian
